Source: PubChem
CYP2C19 inhib – blockers of cytochrome P450 2C19 activity – biochemical, luminescence, ADME assay, primary screen; AID 778, 2007; 96,000 tested, 21% active; inhibition, % at 5 µM; CYP2C19 Supersomes, luciferin-H EGE luminescence, 30 min; P33261;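 active = CYP2C19 inhibition above a set limit at 5 µM in the primary screen, cut at about 50% in these data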;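 note: plate controls were negative control wells for no effect and 2.5 mM tranylcypromine positive control for full effect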
Target sequence (P33261 whole entry, looked up): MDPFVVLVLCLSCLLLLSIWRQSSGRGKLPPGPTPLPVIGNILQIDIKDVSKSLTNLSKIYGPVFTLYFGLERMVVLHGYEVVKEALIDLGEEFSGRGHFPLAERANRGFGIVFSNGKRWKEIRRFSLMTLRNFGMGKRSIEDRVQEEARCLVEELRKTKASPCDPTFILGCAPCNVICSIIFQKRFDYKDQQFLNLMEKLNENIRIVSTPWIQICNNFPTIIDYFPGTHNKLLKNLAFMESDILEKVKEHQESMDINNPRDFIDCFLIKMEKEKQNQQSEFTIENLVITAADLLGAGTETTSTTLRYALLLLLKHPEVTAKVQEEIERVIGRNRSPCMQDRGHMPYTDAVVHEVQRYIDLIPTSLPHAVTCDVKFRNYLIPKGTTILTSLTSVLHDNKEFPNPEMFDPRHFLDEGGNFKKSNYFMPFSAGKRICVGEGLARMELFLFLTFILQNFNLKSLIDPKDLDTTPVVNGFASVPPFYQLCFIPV
CD11b adhes inh – inhibitors of CD11b/CD18 adhesion to fibrinogen, primary screen, K562 cells, luminescence; ATPlite luminescence; Mn2+ added to activate the integrin; Integrin beta-2 (Homo sapiens) + Integrin alpha-M (Homo sapiens), P05107+P11215; 93,000 tested, 0.54% active; inhibition, % at 10 µM;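 active = primary inhibition of 50% or more at 10 µM, then 40% or more on retest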
CYP2C19 activ – human CYP2C19 activators, primary screen, biochemical, luminescence; AID 1025, 2008; 96,000 tested, under 10 active; Cytochrome P450 2C19 (Homo sapiens), P33261; activation factor at 5 µM; recombinant CYP2C19, luciferin-H EGE luminescence; stronger effect = higher value; 0 = fully inhibited enzyme, 1 = untreated enzyme;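 active = activation factor of at least 2 at 5 µM in the primary screen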;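 note: 0 = wells with 2.5 mM tranylcypromine and 1 = vehicle-only wells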
CYP2C9 inh – blockers of cytochrome P450 2C9 activity – biochemical, luminescence, ADME assay, primary screen | 96,000 tested, 20% active | CYP2C9 Supersomes, luciferin-H conversion | inhibition, % at 5 µM;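 active = blocking of liver enzyme CYP2C9 beyond about 50% at 5 µM, limit read from the data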
CYP2C9 activ – human CYP2C9 activators, primary screen, biochemical, luminescence | Cytochrome P450 2C9 (Homo sapiens), P11712 | recombinant CYP2C9, luciferin-H conversion; stronger effect = higher value; factor 1 = untreated enzyme, 0 = blocked | activation factor at 5 µM | 96,000 tested, 1.4% active | AID 1024, 2008;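 active = activation factor of 2 or more for CYP2C9 at a 5 µM dose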;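 note: 0 = sulfaphenazole-blocked wells and 1 = vehicle-only wells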
Mac1 fbg enh – enhancers of CD11b/CD18 adhesion to fibrinogen, primary screen, K562 cells, luminescence. ATPlite luminescence. activation, % at 10 µM. 93,000 tested, 0.07% active. AID 1499, 2009;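 active = 10 µM primary screen giving 50% or more activity, confirmed by 40% or more on retest at that dose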
The depositor's hits bear a star; . = no result given. This is a sample that favours compounds with a hit; in the whole collection about 28% have one here.

SMILES | CYP2C19 inhib | CD11b adhes inh | CYP2C19 activ | CYP2C9 inh | CYP2C9 activ | Mac1 fbg enh
COc1ccccc1-c1nnc(SCC(=O)NC2CCCCC2)o1 | 54* | -6 | 0.5 | -93 | 1.9 | 0
CC1(C)CC(=O)C2=C(C1)N=C1c3ccccc3C(=O)C1C2c1ccc(Cl)cc1 (stereo unspecified) | 81* | 18 | 0.2 | 92* | 0.1 | 1
CCNc1ccc(C(=O)OCC)cc1NC(=O)c1cc(S(=O)(=O)N2CCOCC2)ccc1C | 88* | 4 | 0.1 | 54* | 0.5 | 3
CC1(C(=O)OCC(=O)N2c3ccccc3Sc3ccccc32)CC1(Cl)Cl (stereo unspecified) | . | 8 | . | . | . | 0
CCOC(=O)c1sc(NS(=O)(=O)c2ccccc2)nc1C | 28 | . | 0.7 | 81* | 0.2 | .
COc1ccc(OCCSc2nnc(CCNC(=O)c3ccc(Cl)c(Cl)c3)n2C)cc1 | 29 | . | 0.7 | 38 | 0.6 | .
COc1ccc(-c2nc(-c3ccc(Br)o3)no2)cc1OC | -9 | 12 | 1.1 | 41 | 0.6 | 40
CCOC(=O)NCc1cc(-c2nn(C)c(=O)c3ccccc23)ccc1C | 69* | 15 | 0.3 | 78* | 0.2 | -2
Cc1ccc2nc(-c3ccc(N4C(=N)SC5CS(=O)(=O)CC54)cc3)sc2c1 (stereo unspecified) | . | 0 | . | . | . | 5
CC(=O)Nc1nc2ccccc2n1Cc1ccccc1 | 27 | . | 0.7 | 5 | 1 | .
Cc1cc(C)nc(SCC(=O)Nc2cc(C)on2)n1 | 35 | 26 | 0.6 | -10 | 1.1 | -3
Cc1coc(C)c1C(=O)CC1(O)C(=O)N(Cc2ccccc2)c2ccccc21 (stereo unspecified) | 98* | 6 | 0 | 39 | 0.6 | 3
COc1ccc(CC(=O)NCc2cccs2)cc1OC | 43 | -19 | 0.6 | -2 | 1 | -3
CC(C)c1ccc(S(=O)(=O)N2CCN(CC(=O)Nc3ccc4c(c3)OCO4)CC2)cc1 | 12 | -6 | 0.9 | 19 | 0.8 | 2
COc1ccc(C2N(C(=O)N3CCOCC3)CCN2S(=O)(=O)c2ccc(C)cc2)cc1 (stereo unspecified) | 18 | 0 | 0.8 | 41 | 0.6 | 1
Cc1cc(C(=O)NCCC2=CCCCC2)no1 | 48 | 11 | 0.5 | -2 | 1 | 0
Cc1cccc(C(=O)NC(NCc2ccco2)C(Cl)(Cl)Cl)c1 (stereo unspecified) | 32 | . | 0.7 | 58* | 0.4 | .
O=C(Cc1cccs1)N1CCC(c2nc3c(nnn3Cc3ccccc3)c(=O)[nH]2)CC1 | 48 | -1 | 0.5 | 97* | 0 | -5
CC1=C(C(=O)Nc2ccccc2C)C(c2ccc(C)o2)N2C(=O)CSC2=N1 (stereo unspecified) | 10 | -7 | 0.9 | 6 | 0.9 | 4
COc1cccc(C(=O)NCc2n[nH]c(=S)n2-c2cccc(C)c2)c1 | 46 | -3 | 0.5 | 8 | 0.9 | -2
COc1cc2c(cc1OC)C(c1ccc(-c3ccc(Cl)cc3Cl)o1)=NCC2 | 29 | . | 0.7 | 56* | 0.4 | .
CN1C2CCC1/C(=C\c1ccccc1)C(=O)/C2=C\c1ccccc1 | 40 | . | 0.6 | -124 | 2.2* | .
CCOc1nc(-c2ccccc2)ccc1-c1noc(COc2ccccc2)n1 | 60* | -4 | 0.4 | 80* | 0.2 | -2
S=c1[nH]nc(-c2ccc(Br)cc2)n1Cc1ccco1 | 32 | 4 | 0.7 | 13 | 0.9 | 0
CN(C)S(=O)(=O)N1CCN(C(=O)c2ccccc2Cl)CC1 | 76* | -13 | 0.2 | -2 | 1 | 2
SMILES | CYP2C19 inhib | CD11b adhes inh | CYP2C19 activ | CYP2C9 inh | CYP2C9 activ | Mac1 fbg enh
CC(C(=O)Nc1ccc2c(c1)OCCO2)N1CCN(C(=O)c2ccco2)CC1 (stereo unspecified) | -8 | 7 | 1.1 | 10 | 0.9 | -2
CCC(C)NC(=O)CS(=O)Cc1nc(-c2cccc(OC)c2)oc1C (stereo unspecified) | 14 | -6 | 0.9 | 17 | 0.8 | -2
COCCCNC(=S)Nc1ccc2c(c1)OCCO2 | . | -1 | . | . | . | -4
CCC1(c2cccc(Cl)c2)NC(=O)N(Cc2cc(C(=O)OC)c(C)o2)C1=O (stereo unspecified) | 62* | 13 | 0.4 | 0 | 1 | 1
C=CCc1ccc(OCCCCCN2CCOCC2)c(OC)c1 | 64* | 7 | 0.4 | 17 | 0.8 | 0
COC(=O)C(NC(C)=O)(Nc1ccccc1)C(=O)OC | 5 | -17 | 0.9 | -3 | 1 | -3
O=C(Nc1ccccc1O)c1cc(S(=O)(=O)N2CCOCC2)c(Cl)cc1Cl | 5 | 2 | 0.9 | 27 | 0.7 | -4
COc1ccccc1N(CN1C(=O)c2ccccc2C1=O)C(=O)c1cccc(C)c1 | . | 11 | . | . | . | 0
Cc1cc(NC(=O)CCCC(=O)Nc2ccc(F)cc2)no1 | 46 | -44 | 0.5 | 37 | 0.6 | 0
COCCCNc1oc(COc2ccc(Cl)cc2Cl)nc1C#N | 99* | 3 | 0 | 94* | 0.1 | -1
CCn1c(SCC(=O)Nc2ncc(C(F)(F)F)cc2Cl)nnc1-c1cccc(C)c1 | . | 7 | . | . | . | 2
O=C(CCCn1c(=S)[nH]c2ccc(Br)cc2c1=O)N1CCN(c2ccccn2)CC1 | 70* | . | 0.3 | 55* | 0.4 | .
c1ccc2c(c1)CCN(CCCNc1nc3ccccc3n3cnnc13)C2 | 0 | -22 | 1 | -8 | 1.1 | 0
CC(C)(Oc1cccc2ccccc12)C(=O)O | 5 | 0 | 1 | 4 | 1 | 4
CCNC(=O)NC(=O)CSc1nc2ccccc2n1CC(C)C | 28 | -3 | 0.7 | 8 | 0.9 | 1
COc1ccc(-c2cc(-c3nnc(COC(=O)C4CC4)o3)c3ccccc3n2)cc1OC | . | 0 | . | . | . | 18
Cc1nc(SCc2c(F)cccc2Cl)c2c(=O)n(C)c(=O)n(C)c2n1 | 12 | -8 | 0.9 | 29 | 0.7 | 4
COc1cc(C2C(C(=O)c3ccco3)=C(O)C(=O)N2c2cc(C)on2)cc(Br)c1O (stereo unspecified) | 0 | -9 | 1 | 60* | 0.4 | 1
